The source made the active and inactive calls. Rule for the calls: active = hit-call score of the fitted dose curve at least 0.9, where 1 is the maximum; inactive = score below 0.9.
Experiment: CCTE_Padilla_ZF_Score.Swim_bladder: CCTE's 144 Hour Post-fertilization zebrafish Assay Score for Swim Bladder Malformation, Padilla Lab (AID 2284408)
Protocol: CCTE_Padilla_ZF_Phenotype_Score is a whole embryo, multiplexed assay using zebrafish ova exposed for 144 hours post fertilization on a 96-well plate.CCTE_Padilla_ZF_Score.Swim_bladder is one of one assay component(s) measured or calculated from the CCTE_Padilla_ZF_Phenotype_Score assay. It is designed to make measurements of zebrafish development as detected with brightfield microscopy of developing zebrafish embryos.Data from the assay component CCTE_Padilla_ZF_Score.Swim_bladder was analyzed into 1 assay endpoints. This assay endpoint, CCTE_Padilla_ZF_Score.Swim_bladder, was analyzed in the positive analysis fitting direction relative to DMSO as the negative control and baseline of activity. Using a type of viability reporter, gain-of-signal activity can be used to understand changes in developmentals as they relate to the whole embryo. To generalize the intended target to other relatable targets, this assay endpoint is annotated to the zebrafish development intended target family, where the subfamily is swim bladder morphogenesis.
Zebrafish husbandry: Wild type adult zebrafish (Danio rerio; undefined outbred stock obtained from Aquatic Research Organisms, Hampton, NH, 03842) were housed in an AAALAC-approved animal facility at 28C with a 14:10 h light: dark cycle (lights on at 08:30 h). Adult fish (2-3 females per male; density = 15-20 adults per tank) were kept in one of several 9-liter (L) flow-through colony tanks (Aquaneering Inc., San Diego, CA). All adults in a colony tank were placed in a 2 L (static) breeding tank (Aquatic Habitats, Apopka, FL) one hour prior to light onset. Typically, adults from two to three colony tanks were mated on the same day. Two hours after light onset the adults were returned to the colony tank. All embryos were gathered from each breeder tank, pooled, and placed in a 28C water bath for 2 h, followed by two washes with 0.06% bleach (v/v) in 10% Hanks' Balanced Salt Solution (13.7 mM NaCl 0.54 mM KCl, 25 uM Na2HPO4, 130 uM CaCl2 100 um MgSO4 and 420 um NaHCO3,), hereafter referred to as Hanks' solution, for 5 min in order to remove any residual bacteria or fungi. Immediately following washing, the embryos were examined, and healthy embryos were separated from dead or unfertilized eggs and moved into fresh Hanks'. Chemical exposures: Zebrafish embryos were exposed in 96-well plates. Between 6- and 8-hours post fertilization (hpf), healthy embryos (with chorions) were transferred, one embryo per well, into 96 well (0.5 mL) microtiter plates (Cell Culture-Treated, Flat-Bottom Microplate 96 well [Corning Costar, Kennebunk, ME; Cat 09-761-145]) filled with 200 uL of Hanks' solution. A random number generator was used to assign the order in which the rows of embryos were plated in 96 well plates each week. After plating, the embryos were dosed with 0.8 uL of the chemical dosing solution then immediately sealed with AlumaSeal II (Excel Scientific Inc, Victorville, CA) to prevent volatilization of the chemicals, and then placed in a leakproof secondary container. These containers were placed in an incubator maintained on a 14:10 h light: dark cycle at 26C for rearing. On 5 dpf, live larvae were gently moved out of the plate with test chemicals and into a new 96 well mesh plate (Millipore Corp., Bedford, MA) with just the Hanks' solution. Once within the mesh well plate, the animals were rinsed with 400 uL of fresh Hanks' three times, and then the plates were covered with a non-adhesive material (Microseal A, BioRad, Hercules, CA), plate lid added, and then plate sides wrapped in Parafilm (PM992, Bermis Company, Neenah, WI), and returned to the incubator. […]

| SMILES | outcome | AC50 |
| --- | --- | --- |
| CO[Si](C)(CCC(F)(F)C(F)(F)C(F)(F)C(F)(F)C(F)(F)C(F)(F)F)OC | inactive | – |
| O=C(O)C(F)(F)C(F)(F)C(F)(F)C(F)(F)C(F)(F)C(F)(F)C(F)F | inactive | – |
| OCCCCC(F)(F)C(F)(F)C(F)(F)C(F)(F)F | – | 30.6 µM (active) |
| O=C(O)CCC(F)(F)C(F)(F)C(F)(F)F | inactive | – |
| NC(=O)C(F)(F)C(F)(F)C(F)(F)F | inactive | – |
| C=CC(=O)OCC(F)(F)C(F)(F)C(F)(F)COC(=O)C=C | inactive | – |
| NC(=O)C(F)(F)C(F)(F)C(F)(F)C(F)F | inactive | – |
| C=CC(=O)OCC(F)(F)C(F)(F)C(F)(F)C(F)(F)C(F)(F)C(F)(F)C(F)(F)C(F)F | – | 102 µM (active) |
| NCC(F)(F)C(F)(F)C(F)(F)C(F)(F)C(F)(F)C(F)(F)F | inactive | – |
| O=C(O)C(F)(F)C(F)(F)C(F)(F)OC(F)(C(F)(F)F)C(F)(F)F | inactive | – |
| NC(O)(C(F)(F)F)C(F)(F)F | inactive | – |
| O=S(=O)(Cl)C(F)(F)C(F)(F)C(F)(F)C(F)(F)C(F)(F)C(F)(F)C(F)(F)C(F)(F)F | – | 12.1 µM (active) |
| C[Si](Cl)(Cl)CCC(F)(F)C(F)(F)C(F)(F)C(F)(F)C(F)(F)C(F)(F)F | inactive | – |
| O=C(O)C(F)(F)OC(F)(F)C(F)(F)OC(F)(F)C(F)(F)OC(F)(F)F | inactive | – |
| O=S(=O)(O)CCC(F)(F)C(F)(F)C(F)(F)C(F)(F)C(F)(F)C(F)(F)C(F)(F)C(F)(F)F | inactive | – |
| FC(F)(F)C(F)(F)C(F)(F)C(F)(F)C(F)(F)C(F)(F)C(F)(F)CCI | inactive | – |
| OCC(O)CC(F)(F)C(F)(F)C(F)(F)C(F)(F)F (stereo not given) | inactive | – |
| FC(F)(F)C(F)(F)C(F)(F)CC1CO1 (stereo not given) | inactive | – |
| O=S(=O)(O)CCC(F)(F)C(F)(F)C(F)(F)C(F)(F)F | inactive | – |
| CCOC(=O)CC(=O)C(F)(F)C(F)(F)F | inactive | – |

| SMILES | outcome | AC50 |
| --- | --- | --- |
| OCC(F)(F)C(F)(F)C(F)(F)C(F)(F)C(F)(F)C(F)(F)C(F)(F)C(F)(F)CO | – | 3.96 µM (active) |
| O=S(=O)(OCC(F)(F)F)C(F)(F)C(F)(F)C(F)(F)C(F)(F)F | – | 88.8 µM (active) |
| O=C(Cl)C(F)(F)C(F)(F)C(F)(F)C(F)(F)C(F)(F)C(F)(F)C(F)(F)F | inactive | – |
| CN(C(=O)C(F)(F)C(F)(F)C(F)(F)F)[Si](C)(C)C | inactive | – |
| OCC(F)(F)C(F)(F)C(F)(F)CO | inactive | – |
| O=C(F)C1(F)C(F)(F)C(F)(F)C(F)(F)C(F)(F)C1(F)F | inactive | – |
| C=CC(=O)OCCC(F)(F)C(F)(F)C(F)(F)C(F)(F)F | – | 88.3 µM (active) |
| OCC(F)(F)C(F)(F)C(F)(F)C(F)(F)C(F)(F)C(F)(F)CO | – | 11.6 µM (active) |
| CCN(CCO)S(=O)(=O)C(F)(F)C(F)(F)C(F)(F)C(F)(F)C(F)(F)C(F)(F)C(F)(F)C(F)(F)F | inactive | – |
| O=C(Cl)C(F)(F)C(F)(F)C(F)(F)C(F)(F)C(F)(F)C(F)(F)F | inactive | – |
| O=C(O)CCC(F)(F)C(F)(F)C(F)(F)C(F)(F)C(F)(F)C(F)(F)C(F)(F)F | inactive | – |
| COC(F)(C(F)F)C(F)(F)F (stereo not given) | inactive | – |
| NS(=O)(=O)C(F)(F)C(F)(F)C(F)(F)C(F)(F)C(F)(F)C(F)(F)F | – | 2.66 µM (active) |
| NC(=O)C(F)(F)C(F)(F)C(F)(F)C(F)(F)C(N)=O | inactive | – |
| OCC(O)CC(F)(F)C(F)(F)C(F)(F)C(F)(F)C(F)(F)C(F)(F)C(F)(F)C(F)(F)F (stereo not given) | – | 6.73 µM (active) |
| NCC(F)(F)C(F)(F)C(F)(F)C(F)(F)C(F)(F)C(F)(F)C(F)(F)C(F)(F)F | inactive | – |
| O=C(O)C(F)(F)C(F)(F)C(F)(F)C(=O)O | inactive | – |
| OC(O)C(F)(F)C(F)(F)F | inactive | – |
| O=C(O)C(F)(F)C(F)(F)C(F)(F)OC(F)(F)F | inactive | – |
| OCCCC(F)(F)C(F)(F)C(F)(F)C(F)(F)C(F)(F)C(F)(F)C(F)(F)C(F)(F)F | inactive | – |
